{
  "source": "PubChem BioAssay AID1851",
  "about": "(National Center for Advancing Translational Sciences (NCATS), 2009)",
  "note": "Hit rate of the full screen: of about 16,000 compounds, about 5,700 (36%) were called active. Another 24% or so got no clear call; they are omitted. Calls follow the shape of the dose curve; as a rule, active = well fitted curve in the direction sought with a large enough effect; inconclusive = small, poorly fitted or top-dose-only effect, or effect the other way; inactive = no such curve, though single readings can be large or run the other way. Some of the results follow. Square brackets hold non-standard residues; d marks the D form. Peptide text beside a SMILES is read from it. * marks the point of attachment. ξ: configuration not given here. Cbz = O=C(OCc1ccccc1)*; OBn = c1ccc(CO*)cc1; ξP = O=C(O)C1CCCN1",
  "data": [
    {"target": "Cytochrome P450 1A2 (Homo sapiens) (UniProt P05177)", "sequence (P05177 whole entry, looked up)": "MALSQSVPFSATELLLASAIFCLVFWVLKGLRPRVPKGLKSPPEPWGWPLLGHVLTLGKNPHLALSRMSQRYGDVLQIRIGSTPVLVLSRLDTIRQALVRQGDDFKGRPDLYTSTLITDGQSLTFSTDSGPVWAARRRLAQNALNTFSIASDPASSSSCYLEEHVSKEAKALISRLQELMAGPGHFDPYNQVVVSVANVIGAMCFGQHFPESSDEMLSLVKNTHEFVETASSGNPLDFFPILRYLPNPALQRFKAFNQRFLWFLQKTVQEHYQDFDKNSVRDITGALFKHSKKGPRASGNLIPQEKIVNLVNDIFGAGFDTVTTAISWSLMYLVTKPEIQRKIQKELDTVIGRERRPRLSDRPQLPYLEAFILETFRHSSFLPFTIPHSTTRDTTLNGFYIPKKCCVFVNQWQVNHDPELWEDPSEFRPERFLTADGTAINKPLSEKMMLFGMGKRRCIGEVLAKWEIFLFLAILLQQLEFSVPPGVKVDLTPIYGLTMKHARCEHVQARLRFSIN", "assay": "Cytochrome panel assay with activity outcomes; as to activity, negative = inhibition: % is scaled to controls: 0 for no effect and ±100 for the full control effect", "details": "recombinant CYP, pro-luciferin dealkylation, luminescence, p450-cyp1a2; series mostly up to 57.1 µM; activity, negative = inhibition: at the top concentration", "values": [
      {"smiles": "COC(=O)c1ccc(C2C(Oc3ccccc3)C(=O)N2CCc2ccc(OC)c(OC)c2)cc1", "note": "(centres undefined)", "activity, negative = inhibition": "4.21% (inactive)"},
      {"smiles": "COc1ccc2[nH]cc(CCNc3ncncc3-c3ccccc3C)c2c1", "AC50": "0.631 µM (active)"},
      {"smiles": "COc1ccc(NC(=O)C(=O)NNC(=O)c2cccs2)c(OC)c1", "activity, negative = inhibition": "-10.5% (inactive)"},
      {"smiles": "O=C(CNC(=O)OCc1ccccc1)NCC(=O)N1CCCC1C(=O)OCc1ccccc1", "note": "(stereo not drawn) (Cbz-Gly-Gly-[ξP]-OBn)", "activity, negative = inhibition": "4.12% (inactive)"},
      {"smiles": "CCNS(=O)(=O)c1ccc(NC(=O)c2cc(C(F)(F)F)nn2C)cc1", "activity, negative = inhibition": "-22.7% (inactive)"},
      {"smiles": "COc1ccc(O[C@H]2C=C[C@@H](c3ccccc3)O[C@H]2COC(=O)CC/C(C)=N/OCC[C@@H]2C=C[C@H](OC(C)=O)[C@H](COC(C)=O)O2)cc1", "activity, negative = inhibition": "-2.16% [at 11.4 µM] (inactive)"},
      {"smiles": "Cc1ccccc1-c1nc(N2CCOCC2)c2ccccc2n1", "AC50": "2 µM (active)"},
      {"smiles": "Cc1[nH]c2c(C)cccc2c1CCNC(=O)c1ccc2c(c1[N+](=O)[O-])C(=O)c1ccccc1C2=O", "activity, negative = inhibition": "-22.8% (inactive)"},
      {"smiles": "C=CCOc1cccc(/C=N/NC(=O)C(=O)NCc2ccco2)c1", "AC50": "inactive"},
      {"smiles": "COC(=O)N1CCC2(CC1)CN(C(=O)Nc1cccc(C#N)c1)C2", "activity, negative = inhibition": "14.1% (inactive)"},
      {"smiles": "Cc1ccc(CNC(=O)[C@H]2C[C@@H]2[C@H](NP(=O)(c2ccccc2)c2ccccc2)c2ccccc2)c(F)c1F", "activity, negative = inhibition": "-17.4% (inactive)"},
      {"smiles": "Cn1c(=O)c(-c2cccs2)nc2cnc(N3CCNCC3)nc21", "AC50": "10 µM (active)"},
      {"smiles": "CC(C(=O)NC1CCCC1)N(C(=O)c1snc(C(N)=O)c1N)c1ccc2c(c1)OCCO2", "note": "(centres undefined)", "activity, negative = inhibition": "-27.6% (inactive)"},
      {"smiles": "CC(=O)N=c1sccn1CC(=O)c1ccc([N+](=O)[O-])cc1", "AC50": "22.4 µM (active)"},
      {"smiles": "CCS(=O)(=O)c1ccc2oc(Nc3cc(C)cc(C)c3)nc2c1", "AC50": "5.01 µM (active)"},
      {"smiles": "Cc1cccn2c(=O)c(C=NCc3ccco3)c(Nc3ccc(SC(F)F)cc3)nc12", "AC50": "0.562 µM (active)"},
      {"smiles": "COc1ccc(/C=C/C(=O)Nc2cc(C(F)(F)F)ccc2Cl)cc1", "AC50": "0.447 µM (active)"},
      {"smiles": "CC(C)C(C(=O)O)N1C(=O)/C(=C/C=C/c2ccco2)SC1=S", "note": "(centres undefined)", "activity, negative = inhibition": "-22% (inactive)"},
      {"smiles": "CCCCNC(=O)C1C2C=CC3(CN(Cc4ccccc4Cl)C(=O)C13)O2", "note": "(centres undefined)", "AC50": "inactive"},
      {"smiles": "CCNc1ncc2nc(C)c(=O)n(C)c2n1", "AC50": "5.01 µM (active)"},
      {"smiles": "O=Nc1c(-c2c(O)[nH]c3ccccc23)[nH]c2ccccc12", "AC50": "0.0316 µM (active)"},
      {"smiles": "Cc1c(Cl)cccc1NC(=O)CC1NCCNC1=O", "note": "(centres undefined)", "activity, negative = inhibition": "0.636% (inactive)"},
      {"smiles": "Cc1ccc(C(=O)Nc2cccc(-c3cnc4ccccc4n3)c2)cc1", "AC50": "0.891 µM (active)"},
      {"smiles": "COc1ccc(NC(=O)CN2c3cccc4cccc(c34)S2(=O)=O)cc1", "AC50": "3.16 µM (active)"},
      {"smiles": "CC(C)=NO[C@@H](C)c1cn([C@@H]2COC[C@@H]2O)nn1", "activity, negative = inhibition": "-6.31% [at 11.4 µM] (inactive)"},
      {"smiles": "C/C(=N/NC(=O)Cc1cccn1C)c1ccccc1", "AC50": "20 µM (active)"},
      {"smiles": "COc1ccccc1CNc1ncncc1-c1ccoc1", "AC50": "1.26 µM (active)"},
      {"smiles": "CO[C@H]1COC(=O)[C@H]2CCCN2C(=O)C/C=C\\[C@@H](C)[C@H](OC)COC(=O)C/C=C\\[C@@H]1C", "activity, negative = inhibition": "1.68% [at 11.4 µM] (inactive)"},
      {"smiles": "Cn1c(=O)c2c(nc(N3CCN(c4ccccn4)CC3)n2Cc2ccccc2Cl)n(C)c1=O", "activity, negative = inhibition": "-17% (inactive)"},
      {"smiles": "COc1ccc(OC)c(-c2cc(C(=O)O)c3cc4ccccc4cc3n2)c1", "activity, negative = inhibition": "-21.4% [at 2.29 µM] (inactive)"},
      {"smiles": "O=C(N/N=C/c1ccc([N+](=O)[O-])o1)c1cc(-c2ccncc2)nc2ccccc12", "AC50": "15.8 µM (active)"},
      {"smiles": "COc1ccc(/C=C/C(=O)NCc2cn(C)nc2C)cc1COc1ccc(Br)cc1", "activity, negative = inhibition": "-26.8% (inactive)"},
      {"smiles": "CS(=O)(=O)Nc1cccc(-c2nc(NCc3cccs3)c3ccccc3n2)c1", "AC50": "1 µM (active)"},
      {"smiles": "CCCCNCCOCCOc1ccc(C)cc1[N+](=O)[O-]", "AC50": "0.794 µM (active)"},
      {"smiles": "CCOc1ccc2nc(N3CCCCCC3)sc2c1", "AC50": "2.82 µM (active)"},
      {"smiles": "CCc1nnc(NS(=O)(=O)c2ccc(N=Cc3c(C)[nH]n(-c4ccc(C)cc4)c3=O)cc2)s1", "activity, negative = inhibition": "-14.8% (inactive)"},
      {"smiles": "CN(C)CCN(Cc1cccs1)c1ccccn1", "activity, negative = inhibition": "-19.1% (inactive)"},
      {"smiles": "O=C(c1ccco1)N1CCC2(CCCN(Cc3ccccc3)C2)CC1", "activity, negative = inhibition": "-4.78% (inactive)"},
      {"smiles": "O=C(COC(=O)c1cccnc1Nc1cccc(C(F)(F)F)c1)NCc1ccc2c(c1)OCO2", "AC50": "3.55 µM (active)"},
      {"smiles": "COc1cccc(NC(=S)N(CCc2nc3cc(C)c(C)cc3[nH]2)Cc2cccnc2)c1", "AC50": "14.1 µM (active)"},
      {"smiles": "Cn1c(N)c(C(=O)CSc2ccc3c(c2)OCCO3)c(=O)n(C)c1=O", "AC50": "15.8 µM (active)"},
      {"smiles": "NS(=O)(=O)c1ccc(CCNC(=O)C2CCCN2C(=O)OCc2ccccc2)cc1", "note": "(centres undefined)", "activity, negative = inhibition": "-9.88% (inactive)"},
      {"smiles": "Cc1ccc(C)c(/C(O)=C2\\C(=O)C(=O)N(Cc3cccnc3)C2c2cccnc2)c1", "note": "(centres undefined)", "AC50": "25.1 µM (active)"},
      {"smiles": "CCCc1nnc(SCC(=O)N2CCCCC2)n1CC1CCCO1", "note": "(centres undefined)", "activity, negative = inhibition": "0.426% (inactive)"},
      {"smiles": "CCOC(=O)c1sc(NC(=O)CSc2nc(C)cc(C)c2C#N)c(C#N)c1C", "activity, negative = inhibition": "-28.8% (inactive)"},
      {"smiles": "Cc1cc2nnc(SCC(=O)OC(C)C)n2c2ccccc12", "AC50": "14.1 µM (active)"},
      {"smiles": "C[n+]1cccc(CNC(=O)/C=N/O)c1", "activity, negative = inhibition": "1.69% (inactive)"},
      {"smiles": "COc1ccc(C(=O)N2CCC3(CCN(Cc4ccncc4)CC3)CC2)cc1", "activity, negative = inhibition": "-15.5% (inactive)"},
      {"smiles": "CC(C)=NOC[C@@H](O)[C@@H]1O[C@@H]2OC(C)(C)O[C@@H]2[C@H]1O", "activity, negative = inhibition": "-4.07% [at 11.4 µM] (inactive)"},
      {"smiles": "CSc1nnc(-c2cc3c(-c4ccccc4)nn(C)c3s2)n1C", "AC50": "0.501 µM (active)"},
      {"smiles": "CC(=O)NC(CCS(C)(=O)=O)C(=O)Nc1c(F)cccc1F", "note": "(centres undefined)", "activity, negative = inhibition": "-0.273% (inactive)"},
      {"smiles": "COc1ccc2cc3cc(C(=O)NCc4ccccn4)oc3nc2c1", "AC50": "1 µM (active)"},
      {"smiles": "O=S(=O)(c1ccccc1)N1CCC2(CC1)CN(Cc1nccs1)C2", "activity, negative = inhibition": "6.2% (inactive)"},
      {"smiles": "Nc1ccc(CCNc2ncnc3c2ncn3[C@@H]2O[C@@H](CO)[C@H](O)[C@@H]2O)cc1", "activity, negative = inhibition": "-9.16% (inactive)"},
      {"smiles": "CCOC(=O)C1CCCN(C/C=C/c2ccccc2[N+](=O)[O-])C1", "note": "(centres undefined)", "AC50": "4.47 µM (active)"},
      {"smiles": "CC(=O)NCCC(=O)Nc1sc2c(c1-c1nc3ccccc3[nH]1)CCCC2", "AC50": "7.08 µM (active)"},
      {"smiles": "CN(Cc1ccco1)c1ncnc2ccc(-c3ccc4c(c3)OCO4)cc12", "AC50": "0.501 µM (active)"},
      {"smiles": "C#CCCCO/N=C1/C[C@@H](O)[C@@H](O)[C@@H]2[C@H]3C(=O)N(c4ccc(F)cc4F)C(=O)[C@@H]3CC[C@@H]12", "activity, negative = inhibition": "5.29% [at 11.4 µM] (inactive)"},
      {"smiles": "Cc1c(NC(=O)/C=C/C(=O)O)cccc1[N+](=O)[O-]", "activity, negative = inhibition": "-12.2% (inactive)"}
    ]}
  ]
}
